# High-throughput results as filed in PubChem.
# SMN2 splice enh = qHTS Assay for Enhancers of SMN2 Splice Variant Expression; HEK293 SMN2-luciferase splicing reporter, luminescence, 30-36 h; Potency, µM (titrated, usually from 46.1 µM), actives largely listed as activators; actives 2.8% (n = 210,000); AID 1458, 2008; also: nearly all actives have a fitted effect of over 55% in size
#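 HEK293 cells carry an SMN2 minigene-luciferase reporter in which exon 7 inclusion puts luciferase in frame. Cells were seeded at 2000 cells/well, attached for 10-12 hours, then exposed to compounds for 30-36 hours at 37C before ONE-Glo luminescence.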
# Rab9 promoter act = qHTS Assay for Rab9 Promoter Activators; AID 485297, 2010; Potency, µM (titrated, usually from 9.22 µM), hits mostly activators; actives 2.8% (n = 320,000); Huh7 Rab9 promoter-luciferase reporter, luminescence, 24 h; also: nearly all actives have a fitted effect of over 60% in size
#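 Quantitative HTS format; Huh7 Rab9-luciferase reporter cells (1500/well) receive compound 2 h post-plating, incubate 24 h at 37 °C, then get luciferase reagent for 10 min before luminescence reading.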
# ELG1 genotoxic = qHTS screen for small molecules that induce genotoxicity in human embryonic kidney (HEK293T) cells expressing luciferase-tagged ELG1 | HEK293T ELG1-luciferase reporter, luminescence, 16 h | Potency, µM (doses to about 46 µM), usual class: activators | actives 1.3% (n = 330,000); also: nearly all actives have a fitted effect of over 60% in size
#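 Luminescence read-out: rising ELG1-luciferase signal, reflecting elevated ELG1 protein under genetic stress, flags genotoxic compounds. Cells were treated for 16 hr at 37 °C before ONE-Glo detection.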
# FLuc counter = qHTS profiling assay for firefly luciferase inhibitor/activator using purifed enzyme and Km concentrations of substrates (counterscreen for miR-21 project); Potency, µM (series often up to 57.5 µM), most hits filed as inhibitors; AID 588342, 2011; purified FLuc, Km substrates, luminescence inhibition; Luciferin 4-monooxygenase (Photinus pyralis), P08659; actives 6.9% (n = 360,000); also: nearly all actives have a fitted effect of over 55% in size
# Target sequence (P08659 whole entry, looked up): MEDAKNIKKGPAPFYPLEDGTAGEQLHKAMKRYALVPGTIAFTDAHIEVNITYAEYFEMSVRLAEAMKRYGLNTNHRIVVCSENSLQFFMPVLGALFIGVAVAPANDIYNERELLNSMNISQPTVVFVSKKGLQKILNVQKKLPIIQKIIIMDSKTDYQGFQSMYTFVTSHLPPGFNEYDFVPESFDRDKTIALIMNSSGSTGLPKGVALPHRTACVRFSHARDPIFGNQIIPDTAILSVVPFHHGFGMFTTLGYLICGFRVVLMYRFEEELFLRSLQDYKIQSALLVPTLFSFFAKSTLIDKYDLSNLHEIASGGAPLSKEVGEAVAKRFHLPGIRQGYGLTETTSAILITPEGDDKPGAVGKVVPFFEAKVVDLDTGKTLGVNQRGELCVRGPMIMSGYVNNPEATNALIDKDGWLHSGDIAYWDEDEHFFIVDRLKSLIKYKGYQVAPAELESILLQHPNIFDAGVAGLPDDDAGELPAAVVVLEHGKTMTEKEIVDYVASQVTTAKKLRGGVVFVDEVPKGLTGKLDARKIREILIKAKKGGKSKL
#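 Biochemical qHTS of compounds, final roughly 60 µM downward over six points, against 10 nM purified firefly luciferase using Km concentrations of substrates (10 uM D-luciferin, 10 uM ATP) in Tris acetate pH 7.5 buffer; luminescence output.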
# ELG1 DNA repair = qHTS screen for small molecules that inhibit ELG1-dependent DNA repair in human embryonic kidney (HEK293T) cells expressing luciferase-tagged ELG1; HEK293T ELG1-luciferase reporter, luminescence, 16 h; DNA damage induced by 5-fluorouridine; Potency, µM (titrated, usually from 46.1 µM), most hits filed as inhibitors; actives 2.3% (n = 330,000); also: nearly all actives have a fitted effect of over 55% in size
#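 Reporter activity after DNA damage by 5-fluorouridine is monitored. Compound-treated cells incubate 16 hr at 37 °C, then ONE-Glo is added for 30 min before luminescence reading.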
# NPC1 promoter act = qHTS Assay for NPC1 Promoter Activators. Huh7 NPC1 promoter luciferase reporter, 24 h. Potency, µM (titrated, usually from 9.22 µM), actives largely listed as activators. actives 2.4% (n = 320,000); also: nearly all actives have a fitted effect of over 60% in size
#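 Luminescence from an NPC1 promoter-driven luciferase reporter in stably transfected Huh7 cells was measured after 24 h compound treatment at 37 °C, followed by 10 min ambient incubation with luciferase detection reagent.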
# Numbers stand for hits; – = inactive; ? = inconclusive; · = not tested or not shown. An excerpt weighted towards active compounds, which were near 9.2% of everything screened. Calls follow the shape of the dose curve; as a rule, active = well fitted curve in the direction sought with a large enough effect; inconclusive = small, poorly fitted or top-dose-only effect, or another doubt; inactive = no such curve, though single readings can be large; an effect the other way counts as inactive or inconclusive.
SMILES,SMN2 splice enh,Rab9 promoter act,ELG1 genotoxic,FLuc counter,ELG1 DNA repair,NPC1 promoter act
CN=c1c([N+](=O)[O-])nn(-c2ccc3c(c2)OCCO3)n1O,–,?,?,–,?,–
CCCNC(=O)c1cc(-c2ccc(OC)cc2)on1,10µM,2.8µM,4.6µM,2.4µM,?,0.89µM
CS(=O)(=O)N1CCc2cc(NC(=O)c3ccc(Cl)cc3Cl)ccc21,–,–,–,19µM,–,–
CC(C)(C)c1ccc(OCC(=O)NCC(c2cccs2)N2CCOCC2)cc1 (centres undefined),·,–,–,–,–,–
N/C(=N\OC(=O)c1ccco1)c1cccc(Br)c1,?,–,8.2µM,6.7µM,?,–
CCn1cc(CN2CCC(n3nccc3NC(=O)c3ccccc3C)CC2)c(C)n1,·,–,–,–,–,–
CCOc1ccccc1NC(=O)c1c(NCc2cccs2)sc2c1CCCCC2,·,·,·,–,·,·
O=c1c2cc(F)ccc2sn1-c1ccc(F)cc1,·,–,–,?,–,–
COc1ccc2[nH]c(C(=O)Nc3ncc(C)cc3Br)cc2c1,·,–,–,19µM,–,–
CC(C)C(=O)OCC(=O)Nc1ccc(N=Nc2ccccc2)cc1,11.2µM,0.794µM,20.6µM,?,?,2.51µM
O=C(CCc1ccccc1)N/N=C/c1cccc(O)c1,·,–,–,?,–,–
CC(=O)c1cccc(NC(=O)c2c(C)nn(-c3ccccc3)c2Cl)c1,–,–,–,?,?,–
CC(C)C(=O)Nc1ccc(-c2nc3cccnc3o2)cc1,4.5µM,0.5µM,?,2.7µM,?,0.56µM
Cc1cccc(NCCC(=O)c2ccc([N+](=O)[O-])cc2)c1C,–,–,–,–,–,–
Cc1cc(N2CCOCC2)n2ncc(-c3ccccc3Cl)c2n1,·,2.51µM,9.2µM,2.69µM,?,2.51µM
O=C(NC(=S)Nc1ccccc1O)c1ccccc1Cl,13µM,3.2µM,?,24µM,?,?
Cc1ccc(S(=O)(=O)N2CCN(C(=O)CC(C)C)CC2)cc1,·,1.12µM,?,15.1µM,?,3.98µM
Cc1ccc(-n2cc(CNCC3CC(=O)N(C4CC4)C3)c(-c3cccc(C)c3)n2)cc1 (centres undefined),·,–,–,21µM,?,–
COc1ccc2c(c1)c1c(c(=O)n(-c3ccc(F)c(Cl)c3)c(=O)n1Cc1ccccc1C)n2C,·,·,·,–,·,·
CC(C)(C)C(=O)Nc1nc2ccc(S(C)(=O)=O)cc2s1,7.9µM,1.8µM,–,?,?,?
O=C(/C=C/c1cccs1)Nc1nncs1,·,?,–,17µM,?,?
CCN(CC)S(=O)(=O)c1ccc2c(c1)c(=O)c(C(=O)N1CCN(c3ccc(OC)cc3)CC1)cn2C,–,·,·,–,·,·
O=C(Cc1ccccc1)NC(=S)Nc1ccc2oc(-c3ccccc3)nc2c1,11µM,?,?,?,?,?
CC1=NN(c2ccccc2)C(=O)C1N=Nc1ccc(S(N)(=O)=O)cc1 (centres undefined),·,–,–,–,–,–
O=C(O)c1ccc(N/N=C/C(Br)=C/c2ccccc2)cc1,·,0.32µM,?,0.48µM,?,0.35µM
SMILES,SMN2 splice enh,Rab9 promoter act,ELG1 genotoxic,FLuc counter,ELG1 DNA repair,NPC1 promoter act
CCn1cc(/C=N\NC(=O)c2csc3ccccc23)c(C)n1,–,–,–,?,?,–
CC(=O)c1ccc(N2CCN(C(=O)c3ccc(Cl)c(NC4=NC5CS(=O)(=O)CC5S4)c3)CC2)cc1 (centres undefined),·,–,–,–,–,–
O=S(=O)(c1ccc(Br)cc1)c1nc(-c2ccco2)oc1SCc1ccccc1Cl,–,·,·,–,·,·
Cc1ccc(/C=C2\SC(=S)N(CCCC(=O)Nc3ccccc3C(=O)O)C2=O)cc1,·,–,–,–,–,–
COc1ccc(NC(=O)NCCN2C(=O)C3C4C=CC(C4)C3C2=O)cc1 (centres undefined),11µM,?,?,?,?,?
O=C(O)c1ccc(N/N=C/c2ccc3nccnc3c2)cc1,·,–,?,0.38µM,?,–
